The panel holds about 83,000 compounds, 20% with a hit somewhere; the sample as a whole holds those more often.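 Values shown are percent growth following 48 h exposure of cells in 96-well plates to a single concentration of compound; below 10 was considered active.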 Active and inactive are the calls of the source.
Experiments:
Assay in all cases: NCI-60 one-dose screen, 48 h (100 = growth as untreated, 0 = no growth, -100 = all killed)
Details in all cases: 10 µM unless noted
[1] = tested on: BT-549 breast
[2] = tested on: MDA-MB-435 melanoma
[3] = tested on: SW-620 colon
[4] = tested on: MCF7 breast
[5] = tested on: HCT-116 colon
[6] = tested on: KM12 colon
[7] = tested on: HCC-2998 colon

Measured: growth

O=C(CCCN1C(=O)/C(=C/c2ccccc2F)SC1=S)N1CCOCC1
inactive: [1] 114% | [2] 82.7% | [3] 95.2% | [4] 56.9% | [5] 88.7% | [6] 85.4%

COc1ccccc1/C=C/C=N/NC1=NC2C(S1)N(C)C(=O)N2C (centres undefined)
active: [2] -57.1%
inactive: [1] 67.8% | [3] 20.9% | [4] 19.9% | [5] 35.9% | [6] 18.2%

CN(C)c1ccc(/C=c2\sc3nc4ccccc4n3c2=O)cc1
inactive: [1] 118% | [2] 101% | [3] 102% | [5] 105% | [7] 107%

N#Cc1c(-c2ccc(Cl)cc2)nc2c(-c3ccccc3)c(Nc3ccccc3)nn2c1N
inactive: [1] 94.4% | [2] 58.7% | [3] 40.6% | [5] 20.7% | [6] 60%

O=C1Nc2ccc(Cl)cc2/C1=C/c1ccc(OCC(=O)c2ccc(Br)cc2)cc1
inactive: [1] 118% | [2] 99.1% | [3] 89.9% | [5] 95.5% | [7] 99.5% | [6] 59.1%

O=C1c2c(c3c4cc(Br)ccc4[nH]c3c3ccc4ccccc4c23)C(=O)N1CCO
inactive: [1] 105% | [2] 94.8% | [3] 75.9% | [5] 84.2% | [7] 103%

N/C(=N\c1nc2c(Cl)cc(Cl)cc2s1)C(Cl)(Cl)Cl
active: [7] -1.09%
inactive: [1] 110% | [2] 75.6% | [3] 60.6% | [5] 51%

Clc1ccc2oc3c(NCCCN4CCOCC4)c4ccccc4nc3c2c1
inactive: [1] 67.8% | [2] 22% | [3] 15% | [5] 14.8% | [7] 28.9% | [6] 26.5%

N/C(=N\c1nc2c(Br)cccc2s1)C(Br)Br
active: [2] -48.2% | [3] -39.2% | [5] -56.1% | [7] 3.14%
inactive: [1] 29.2%

CNC(=O)c1cc(-c2ccc(NC(=O)Nc3ccc(N4CCN(C)CC4)c(C(F)(F)F)c3)cc2)nc2cccnc12
active: [1] -81.4% | [2] -93% | [3] -81.2% | [5] -98.4% | [7] -94.9%

Cc1nc2cnc(N)c(C#Cc3cncc(C(=O)Nc4ccc(Cl)c(C(F)(F)F)c4)c3)c2nc1C
active: [3] -18.9% | [6] 3.01%
inactive: [1] 86.7% | [2] 41% | [5] 15.4% | [7] 60.4%

COc1cc2nc(-c3ccc(C)cc3)cc(OCCCNCC3CCCO3)c2cc1OC (centres undefined)
inactive: [1] 98.5% | [2] 54.3% | [3] 77.5% | [5] 40.7% | [6] 60%

C=C1CC[C@H]2[C@@](C)(CCC3OC(c4ccc(OCc5cn(C6CC(OC(C)=O)C(OC(C)=O)C(COC(C)=O)O6)nn5)cc4)OC[C@]32C)[C@@H]1/C=C/C1=CCOC1=O (some centres undefined)
inactive: [1] 61.2% | [2] 85.4% | [3] 96.1% | [5] 48.3% | [7] 100% | [6] 86.3%

C#Cc1nc(C2=C(C)C(O)/C(=N/O)C2)cs1 (centres undefined)
inactive: [1] 111% | [2] 95.6% | [3] 123% | [5] 100% | [7] 117% | [6] 42.9%

CC(C)Sc1nc(Nc2ccc(S(N)(=O)=O)cc2)c(C#N)c(-c2ccc(F)cc2)n1
inactive: [1] 53.3% | [2] 49.9% | [3] 24.3% | [7] 58.8% | [6] 48.8%

COC1CCN(Cc2ccc3c(NNC(=O)c4cnccn4)nc4cc(F)ccc4n23)C1 (centres undefined)
active: [5] 4.53%
inactive: [1] 51.7% | [2] 37.2% | [3] 24% | [7] 59.9% | [6] 22.6%

CCOC(=O)c1sc(NCC(=O)Nc2cccc([N+](=O)[O-])c2)c(C(=O)OCC)c1C
active: [1] -19.3% | [2] -82% | [3] 2.53% | [5] 0.39% | [6] -9.01%

Cc1sc2nc(NCc3ccccc3Cl)[nH]c(=O)c2c1C
inactive: [1] 99.8% | [2] 92.6% | [3] 102% | [5] 49.7% | [7] 115% | [6] 91%

C=CCSc1ccc2c(c1)C(N1CCNCC1)=Nc1ccccc1O2
active: [7] -14.8% [8.25 µM]
inactive: [1] 106% [8.25 µM] | [2] 68% [8.25 µM] | [3] 73.4% [8.25 µM] | [5] 55.1% [8.25 µM]

O=C(N/N=C/c1ccc(Br)s1)c1[nH]c2ccc(Br)cc2c1-c1ccccc1
active: [1] -11.8% | [2] -5.5% | [5] -14.2% | [6] 8.2%
inactive: [3] 23.6% | [7] 20.5%

Cn1c(SCC(=O)Nc2ccc(-c3nc4ccc([N+](=O)[O-])cc4[nH]3)cc2)nc2ccccc2c1=O
inactive: [1] 27.8% | [2] 93.4% | [3] 87.3% | [5] 70.9% | [7] 84.6% | [6] 65.5%

CN(C)CCCOc1c2ccc(Cl)cc2nc2c1oc1ccc(Cl)cc12
active: [2] -10.2% | [3] -82.9% | [7] -67.9% | [6] -62.3%
inactive: [1] 45.6% | [5] 10.8%

COc1ccc(/C=N/NC(=O)c2[nH]c3ccc(Br)cc3c2-c2ccccc2)o1
inactive: [3] 21.6% | [7] 21.3%
active: [1] -15.5% | [2] -16.9% | [5] -18.8% | [6] 6.83%

C=CCn1c(SCC(=O)c2ccc(Br)cc2)nnc1-c1c[nH]c2ccccc12
inactive: [1] 106% | [2] 108% | [3] 110% | [5] 93.5% | [7] 104%

COc1ccc(N/N=C/c2c(-c3ccc(S(C)(=O)=O)cc3)nc3ccccn23)cc1
inactive: [1] 60.5% | [2] 34.1% | [3] 30.1% | [5] 32.5% | [7] 49.3%

C#Cc1nc(C2=C(C)C(=N\O)/C(=N/O)C2)cs1
inactive: [1] 105% | [2] 93.7% | [3] 109% | [5] 87.3% | [7] 113% | [6] 67.1%

N#Cc1nc(-c2ccccc2)oc1N1CC[C@@H](CO)C1
inactive: [1] 117% | [2] 99% | [3] 99% | [5] 103% | [7] 110% | [6] 111%

O=C(N/N=C/c1ccc[nH]1)c1[nH]c2ccc(Br)cc2c1-c1ccccc1
inactive: [3] 22.8% | [7] 17.2%
active: [1] -12.5% | [2] 2.21% | [5] 0.0164%

Cc1c(Nc2nnc(SCC(=O)Nc3sc4c(c3C#N)CCCC4)s2)c(=O)n(-c2ccccc2)n1C
inactive: [1] 113% | [2] 104% | [3] 103% | [5] 102% | [7] 115%

COc1ccc(C(=O)/C=C/c2ccc(OCc3ccc(C)cc3)c(OC)c2)cc1OC
inactive: [1] 73.2% | [2] 82.6% | [3] 45.5% | [5] 25.3% | [7] 91.1%

Cc1cccc2sc(/N=C(\N)C(Br)Br)nc12
inactive: [1] 30.2% | [2] 12.3%
active: [3] -40.2% | [5] -29.1% | [7] 4.99% | [6] 9.77%

O=C(CN1CCOCC1)NNc1ncnc2ccccc12
active: [3] -26%
inactive: [1] 100% | [2] 91.7% | [5] 81.7% | [7] 114% | [6] 97.1%

CN(C)CCCNc1c2ccccc2nc2c1oc1ccc(Cl)cc12
active: [3] 9.93% | [7] -43.7%
inactive: [1] 57.9% | [2] 33.5% | [5] 22.5% | [6] 25.5%

N#Cc1nc(-c2ccccc2)oc1N1CCC(CO)C1 (centres undefined)
inactive: [1] 95.3% | [2] 95.7% | [3] 98.4% | [5] 107% | [7] 115% | [6] 101%

O=C1c2c(c3c4cccnc4[nH]c3c3ccc4ccccc4c23)C(=O)N1CCO
inactive: [1] 86.8% | [2] 85.1% | [3] 57.6% | [5] 60.2% | [7] 101%

Nc1cc(-c2c[nH]c3ccccc23)nc2cc(-c3c[nH]c4ccccc34)nn12
inactive: [1] 84.4% | [2] 70.9% | [5] 30.7% | [7] 21% | [6] 10.3%
active: [3] -25.1%

CC(C)(C)Nc1nc2c(OCCc3ccccc3)cccn2c1-c1ccccc1Cl
active: [2] 7.76% | [5] 2.39% | [7] -0.61% | [6] 4.49%
inactive: [1] 24% | [3] 11.5%

NS(=O)(=O)c1cccc(Nc2nc(SCC(=O)c3ccc(Br)cc3)nc3ccccc23)c1
active: [1] -40.8%
inactive: [2] 75.3% | [3] 63.7% | [5] 38.9% | [7] 86.1% | [6] 69.7%

[Cl][Ru].c1ccc(-c2cc(-c3ccccn3)nc(-c3ccccn3)c2)cc1.c1ccc(-c2ccnc3c2ccc2c(-c4ccccc4)ccnc23)cc1
active: [1] -94.6% | [2] -62.2% | [3] -56.7% | [5] -79% | [7] -72.9% | [6] -70.8%

COc1ccc(NC2=CC(=O)C(C)=C(C)C2=O)cc1
inactive: [1] 119% | [3] 101% | [5] 80.6% | [6] 101%
active: [2] 7.8%

COc1ccc(COc2ccc(/C=C3/C(=O)Nc4cc(Cl)ccc43)cc2)cc1
inactive: [1] 102% | [2] 97.6% | [3] 95.7% | [5] 101% | [7] 100% | [6] 101%

— PubChem BioAssay (NCI)
